The results in this text go back to PubChem BioAssay AID1508607 (The Scripps Research Institute Molecular Screening Center, 2020).

Molecules are shown by their SMILES. Hit rate of the full screen: of about 2,300 compounds, about 20 (0.9%) were called active.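 Rule for the calls: active = mean percent activation across replicates above the counterscreen hit cutoff of 9.17%; inactive = the rest.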 The full list was thinned out, with actives kept by preference.

The test deals with Glucose-dependent insulinotropic receptor (Homo sapiens) (UniProt Q8TDV5). The experiment in a line: off-target GPR119 activation – cell-based, PathHunter beta-arrestin, luminescence, set 2, counter-screen for GPR151 activator project, confirmation (AID 1508607).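 Note: 0% = median of sample wells and 100% = wells given EA reagent.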 Conditions: GPR119 PathHunter beta-arrestin cells, 90 min, at 11.2 µM, active compounds read high.
Sequence of Glucose-dependent insulinotropic receptor (Homo sapiens) (Q8TDV5 whole entry, looked up): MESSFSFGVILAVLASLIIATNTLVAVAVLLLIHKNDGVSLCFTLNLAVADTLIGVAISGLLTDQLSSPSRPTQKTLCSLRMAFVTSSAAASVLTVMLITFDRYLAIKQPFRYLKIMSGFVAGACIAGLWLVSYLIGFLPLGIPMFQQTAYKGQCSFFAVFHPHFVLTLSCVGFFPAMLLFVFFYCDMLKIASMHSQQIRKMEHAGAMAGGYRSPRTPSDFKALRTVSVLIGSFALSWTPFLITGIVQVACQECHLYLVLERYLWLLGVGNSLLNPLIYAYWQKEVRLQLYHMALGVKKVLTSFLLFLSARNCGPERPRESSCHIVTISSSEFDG
Consider `C=CCNc1nnc(-c2cc3c(CO)cnc(C)c3oc2=O)s1`, for which the activation was -2.69% (inactive).
As to `CCCn1cc(SCC(=O)Nc2ccc(OC)cc2OC)c2ccccc21`, the activation is 4.73% (inactive).
For `Cc1cc(/C=C2/C(=N)N3C=CSC3=NC2=O)c(C)n1-c1ccc(Cl)cc1`, the activation is -1.56% (inactive).
Turning to `CCn1c(SC(C)C(=O)OC)nc2c(c1=O)SC(C)C2` (stereo not given), the activation was -0.05% (inactive).
Turning to `Cc1n[nH]c(C)c1S(=O)(=O)NCc1ccc(F)cc1`, the activation was -0.09% (inactive).
With `CC(C)c1ccc(Cn2ccc3c4c(N)nc(NC5CC5)nc4ccc32)cc1`, the activation was 51.2% (active).
As to `O=C(CSC1=NC(=O)C(c2ccccc2)C(=O)N1)c1ccccc1` (stereo not given), the activation was -3.69% (inactive).
With `CC(C)(C)NC(=O)C1CCN(S(=O)(=O)c2ccc(Br)s2)CC1` the figure was 3.94% (inactive).
For the compound `Cc1cccc2c(N3CCCC3)nc(CNS(=O)(=O)c3ccc4c(c3)OCCO4)nc12`, the activation is -0.61% (inactive).
On to `CC(C)CC(=O)NCC1CCC2(CCN(Cc3ccccc3F)CC2)O1` (stereo not given), for which the activation was 2.66% (inactive).
With `CC(=O)c1ccc(N2CCN(C(=O)c3cc4c(C)nc5ccccc5c4o3)CC2)cc1` the figure was 0.66% (inactive); with `Cn1cc(SCC(=O)Nc2ccccc2C(F)(F)F)c2ccccc21`, 3.59% (inactive).
On to `CCOC(=O)c1nc(NCc2ccccc2)c2ccccc2n1`, for which the activation was 2.75% (inactive).
As to `COc1ccc(-c2nc3c(=O)n(C)c4ccccc4c3o2)cc1`, the activation was -4% (inactive).
Turning to `COc1ccc(-c2noc(CCC(=O)Nc3ccc(C)c(C)c3)n2)cc1`, the activation is 1.95% (inactive).
Regarding `CC1CCN(Cc2nnnn2CC(=O)NCC2CCCO2)CC1` (stereo not given), the activation is 4.51% (inactive).
`CCC(C)NC(=O)c1cc(=O)[nH]c2ccc(Br)cc12` (stereo not given): the activation was 47.8% (active).
For the compound `O=c1oc2ccc3ccccc3c2cc1-c1nnc(Nc2ccc(Oc3ccc4ccccc4c3Cl)c(Cl)c2)s1`, the activation is 0.97% (inactive).
The same measure for `Cc1ccc(C)c(N2CCN(C(=O)c3ccc(S(=O)(=O)c4ccc(Br)cc4)c([N+](=O)[O-])c3)CC2)c1`: 4.42% (inactive); for `O=C(O)c1ccc(CN(Cc2ccc(Cl)cc2)C(=S)Nc2ccc(Oc3ccccc3)cc2)cc1`: -1.29% (inactive).
Consider `O=C(O)c1cc([N+](=O)[O-])c(C(=O)O)cc1Oc1ccc(Cl)cc1`, for which the activation was 3.33% (inactive).
As for `Cc1cccc(N2CCN(C(=O)c3ccc(S(=O)(=O)c4ccc(F)cc4)c([N+](=O)[O-])c3)C(C)C2)c1` (stereo not given), the activation is 14.7% (active).
Regarding `Cc1cccc(Cn2c(=O)c3ccccc3n3nncc23)c1`, the activation is 3.36% (inactive).
Regarding `C=CCOC(=O)c1[nH]c2c(c1C)C(=O)C(C(=O)OC)C(C)C2` (stereo not given), the activation is 2.72% (inactive).
With `Cc1cc(Nc2ccc(N3CCOCC3)cc2)nc(Nc2ccc(-n3ccnc3)cc2)n1`, the activation was 3.07% (inactive).
Take `COc1cc2nc(SCC(N)=O)n3nc(CCn4nc(C)cc4C)nc3c2cc1OC`: the activation is 1.45% (inactive).
As for `CCN(CC)c1cc(C)c2ccccc2n1`, the activation is 1.75% (inactive).
With `COc1ccc(CNC(=O)C(NS(=O)(=O)c2ccc3c(c2)oc(=O)n3C)C(C)C)cc1` (stereo not given), the activation is -0.7% (inactive).
Turning to `COc1ccc(Br)cc1CNC(=O)Cc1c(C(=O)O)[nH]c2ccccc12`, the activation is 4.16% (inactive).
As to `COC(=O)c1ccccc1NC(=O)c1cc2ccccc2oc1=O`, the activation is 2.29% (inactive).
Turning to `O=C(COc1ccccc1[N+](=O)[O-])N/N=C/c1ccc(Br)cc1`, the activation is 0.11% (inactive).
The same measure for `COc1ccc(CCNc2ccnc(Nc3ccc(N4CCOCC4)cc3)n2)cc1`: 10.5% (active).
In the case of `CCOc1ccc(-c2nc(CSCC(=O)NCC3CCCO3)c(C)o2)cc1` (stereo not given), the activation is 0.12% (inactive).
The same measure for `CCc1ccc(C2CC(c3ccccc3)Nc3nc(N)nn32)cc1` (stereo not given): 3.26% (inactive).
`N#CCCN1CCN(c2ccc(F)cc2[N+](=O)[O-])CC1`: the activation was 3.88% (inactive).
As for `COc1ccc(-c2nnc3sc(NC(=O)C(C)C)nn23)cc1`, the activation was -0.23% (inactive).
With `CCOC(CNc1ncnc2sc(C)c(C)c12)OCC` the figure was 0.97% (inactive); with `c1ccc(Oc2nc(NC3CC3)c3ncn(-c4ccsc4)c3n2)cc1`, 10.5% (active).
The same measure for `CCOc1ccccc1CNCc1c(C(=O)O)c(C)n(Cc2cccc(Cl)c2)c1C`: -3.17% (inactive); for `CCOC(=O)C1CCCN(c2c(Nc3cccc(C)c3)c(=O)c2=O)C1` (stereo not given): -2.19% (inactive); for `O=C(c1cccc(S(=O)(=O)N2CCOCC2)c1)N1CCCc2ccccc21`: -5.28% (inactive).
In the case of `CC(=O)N1CCC(N(C(=S)Nc2cccc(Cl)c2C)C(C)C)CC1`, the activation was -0.07% (inactive).
The same measure for `CC1(C(=O)NCC2Cc3cccc(-c4ncccn4)c3O2)CC1` (stereo not given): 1.78% (inactive).
Consider `CCn1cnc2sc(C(=O)Nc3ccc(Cl)c(Cl)c3)c(C)c2c1=O`, for which the activation was 0.88% (inactive).
With `O=C(NCCO)C(=O)Nc1cccc(Cl)c1Cl` the figure was 1.5% (inactive); with `O=S(=O)(NCCC12CC3CC(CC(C3)C1)C2)c1cccc2nsnc12`, 0.9% (inactive); with `COc1ccc(/C(C)=N/NC(=O)C(C)Nc2ccc(Cl)cc2)cc1` (stereo not given), -2.32% (inactive).
With `CCOC(=O)c1nnn(CC(=O)Nc2cccc(C)c2)c1C(=O)OCC` the figure was 1.6% (inactive).
With `COc1cc(C2CC(=O)N3CN(C4CCCCC4)CSC3=C2C#N)cc(OC)c1OC` (stereo not given) the figure was -2.01% (inactive); with `COC(=O)c1c(OCC2CCCCO2)cc(=O)n2c1CCN(Cc1ccsc1)CC2` (stereo not given), 0.67% (inactive); with `Cc1cccc(NC(=O)c2c(-c3ccccc3Cl)noc2C)c1C`, 0.14% (inactive).
Regarding `CCSc1nnc(CSc2ncccn2)n1-c1ccccc1`, the activation is -3.02% (inactive).
The same measure for `COc1ccc(S(=O)(=O)CCC(=O)N2CCc3ccccc32)cc1`: 1.93% (inactive); for `CCC(=O)N1CCN(c2ccc(NC(=O)c3ccco3)cc2)CC1`: 0.71% (inactive); for `CCN(CC)S(=O)(=O)c1ccc(-c2csc(=Nc3ccccc3OC)n2CC)cc1`: -1.01% (inactive).
Consider `Nc1ccc(C(=O)NCC2COc3ccccc3O2)cc1[N+](=O)[O-]` (stereo not given), for which the activation was 6.14% (inactive).
Consider `Cc1[nH]c2ccc(OCc3ccccc3)cc2c1CCNC(=O)COc1ccc(F)cc1F`, for which the activation was -2.17% (inactive).
For `Cc1cc2c(cc1C)C(c1cc([N+](=O)[O-])ccc1Cl)CC(=O)N2` (stereo not given), the activation was 0.43% (inactive).
In the case of `COc1ccc(C[C@H](N)C(=O)N[C@@H]2[C@@H](CO)OC(n3cnc4c(N(C)C)ncnc43)[C@@H]2O)cc1` (stereo not given in full), the activation is -4.23% (inactive).
`CCN1CCC(N(Cc2ccc(F)cc2)C(=O)Nc2ccccc2F)CC1`: the activation was -1.27% (inactive).
`COc1ccc(CCNc2cc(C)nc(Nc3ccc(-n4ccnc4)cc3)n2)cc1`: the activation was 6.54% (inactive).
With `CCc1ccc(NC(=O)Cn2nnc(C(=O)OC)c2C(=O)OC)cc1` the figure was -0.08% (inactive); with `COc1ccc(N2CCN(C(=O)c3ccc(SCc4ccccc4F)c([N+](=O)[O-])c3)CC2)cc1`, 0.52% (inactive).
On to `C=CCNC(=O)c1cccc(NS(=O)(=O)c2ccc(Cl)cc2)c1`, for which the activation was 4.37% (inactive).
With `O=C(NCCSCc1ccccc1)c1ccc[nH]c1=S` the figure was 2.53% (inactive).
`CCc1c(C)sc(NC(NC(=O)C(C)C)(C(F)(F)F)C(F)(F)F)c1C#N`: the activation was -0.12% (inactive).
As to `CC(=O)c1c(C)[nH]c(C(=O)N2CCN(c3ncccn3)CC2)c1C`, the activation was -3.09% (inactive).
The same measure for `CCc1c(C(=O)N2CCN(c3cccc(Cl)c3)CC2)[nH]c(C)c1C(C)=O`: 20.1% (active).
As to `CC(C)C1Nc2c(O)cc(Cl)c([N+](=O)[O-])c2C2C=CCC21` (stereo not given), the activation was 10.3% (active).
With `CCc1ccccc1NC(=O)Cn1nnc(C(=O)OC)c1C(=O)OC` the figure was 3.17% (inactive); with `O=C(c1ccccc1)N1N=C(c2ccccc2)CC1(O)C(F)(F)C(F)(F)F` (stereo not given), 4.17% (inactive).
Regarding `COc1ccc(Cn2c(C)c(C)n3c4c(=O)n(CCCO)c(=O)n(C)c4nc23)cc1`, the activation is 1.31% (inactive).
As to `COC(=O)C1=C(N)n2c(s/c(=C\c3ccc(Cl)cc3)c2=O)=C(C(=O)OC)C1c1ccc(Cl)cc1` (stereo not given), the activation is -5.44% (inactive).
In the case of `CSC1=NCCN1C(=O)COc1ccc2ccccc2c1`, the activation was -1.84% (inactive).
Regarding `COc1ccc(-n2ncc3c(Nc4cc(OC)ccc4OC)ncnc32)cc1`, the activation was 4.1% (inactive).
For `O=[N+]([O-])c1c(Cl)cc(O)c2c1C1C=CCC1C(c1ccc(Cl)cc1Cl)N2` (stereo not given), the activation was 5.29% (inactive).
As for `CC1CC(C)CN(C(=O)Cn2cc(C=O)c3ccccc32)C1` (stereo not given), the activation was 0.05% (inactive).
Take `CCc1nnc(NC(=O)CSc2nc3cccnc3n2Cc2ccccc2)s1`: the activation was 0.71% (inactive).
On to `CCOC(=O)N1CCN(C(=S)Nc2ccc(C)cc2)CC1`, for which the activation was 2.12% (inactive).
On to `CN(C)c1ncc(/C=C2/C(=O)NC(=S)N(c3ccccc3F)C2=O)cn1`, for which the activation was 0.14% (inactive).
For the compound `Cc1c(C(=O)NCCC2CCCN2C)sc2ncnc(NCc3ccco3)c12` (stereo not given), the activation was 3.32% (inactive).
In the case of `CC(C)c1onc(C(=O)Nc2cc(Cl)ccc2O)c1[N+](=O)[O-]`, the activation is -3.34% (inactive).
As to `Cc1csc(CNC(=O)CC2C(=O)NCCN2Cc2ccc(F)cc2Cl)n1` (stereo not given), the activation was 3.99% (inactive).
Regarding `O=C(NCc1ccco1)c1ccc2ccccc2c1`, the activation was 1.88% (inactive).
Consider `COc1ccc(C(=O)NCC2(c3ccccc3)CCCC2)cc1[N+](=O)[O-]`, for which the activation is -1.92% (inactive).
With `COc1cc(/C=N/NC(=O)CCCC(=O)N/N=C/c2ccc(O)c(OC)c2)ccc1O` the figure was -0.52% (inactive).
For `Cc1ccc(NC(=O)CN(C)S(=O)(=O)c2ccc(Br)cc2)cc1Cl`, the activation was 4.66% (inactive).
For the compound `O=C1N[C@H](Cc2ccc(O)cc2)C(=O)N2CCN(Cc3cnn(-c4cccc(Cl)c4)c3)C[C@H]12`, the activation was 3.76% (inactive).
Consider `Cc1ccc2c(c1)NC(C)(C)c1sn(-c3ccc(C(C)C)cc3)c(=S)c1-2`, for which the activation is 1.46% (inactive).
With `Cc1cc(Oc2nc3ccccn3c(=O)c2/C=C(\C#N)C(=O)N2CCCCC2)ccc1Cl` the figure was -22.9% (inactive).
